Drawing on ChEMBL document CHEMBL2218924, “A broad activity screen in support of a chemogenomic map for kinase signalling research and drug discovery” (Biochem J, 2013), this text covers residual activity for one molecule.

Each structure is given as a SMILES string.

The target in assay [1] is T1, Serine/threonine-protein kinase TBK1 (Homo sapiens) (UniProt Q9UHD2).
T1 sequence (whole entry): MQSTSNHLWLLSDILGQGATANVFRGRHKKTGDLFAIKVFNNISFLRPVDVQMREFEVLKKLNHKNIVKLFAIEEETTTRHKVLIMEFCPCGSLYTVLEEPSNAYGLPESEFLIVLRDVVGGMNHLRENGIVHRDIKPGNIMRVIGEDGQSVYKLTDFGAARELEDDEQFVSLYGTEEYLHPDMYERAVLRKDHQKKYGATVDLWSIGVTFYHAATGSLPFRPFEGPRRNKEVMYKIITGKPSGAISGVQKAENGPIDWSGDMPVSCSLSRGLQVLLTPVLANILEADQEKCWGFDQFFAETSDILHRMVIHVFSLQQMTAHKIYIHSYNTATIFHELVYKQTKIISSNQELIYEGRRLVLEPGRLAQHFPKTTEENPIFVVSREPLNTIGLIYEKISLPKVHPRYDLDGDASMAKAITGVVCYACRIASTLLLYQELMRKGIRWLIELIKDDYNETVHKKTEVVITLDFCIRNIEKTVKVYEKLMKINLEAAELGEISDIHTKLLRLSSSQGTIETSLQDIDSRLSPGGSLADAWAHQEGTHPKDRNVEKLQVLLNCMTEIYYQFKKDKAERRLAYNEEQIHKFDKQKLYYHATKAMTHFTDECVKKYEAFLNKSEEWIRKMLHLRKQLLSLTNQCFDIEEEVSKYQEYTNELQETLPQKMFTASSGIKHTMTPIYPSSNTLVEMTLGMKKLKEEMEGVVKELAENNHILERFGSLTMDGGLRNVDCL
The following applies: at 10 µM.

For assay [2], the target named is T2, TGF-beta receptor type-1 (Homo sapiens) (UniProt P36897).
T2 sequence (whole entry): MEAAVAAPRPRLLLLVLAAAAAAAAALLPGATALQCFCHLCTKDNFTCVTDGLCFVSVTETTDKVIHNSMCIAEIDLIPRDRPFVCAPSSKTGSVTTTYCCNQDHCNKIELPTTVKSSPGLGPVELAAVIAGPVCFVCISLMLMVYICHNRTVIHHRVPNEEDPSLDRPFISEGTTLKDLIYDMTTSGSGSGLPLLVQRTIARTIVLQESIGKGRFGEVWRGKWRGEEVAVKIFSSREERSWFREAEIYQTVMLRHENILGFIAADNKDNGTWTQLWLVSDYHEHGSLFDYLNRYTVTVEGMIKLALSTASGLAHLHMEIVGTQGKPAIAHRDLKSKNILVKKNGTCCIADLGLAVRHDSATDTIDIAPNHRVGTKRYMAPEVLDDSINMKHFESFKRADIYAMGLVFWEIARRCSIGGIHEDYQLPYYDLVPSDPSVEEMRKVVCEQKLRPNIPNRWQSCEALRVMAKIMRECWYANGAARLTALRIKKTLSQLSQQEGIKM
The following applies: at 1 µM.

The target of assay [3] is T2, TGF-beta receptor type-1 (Homo sapiens). The following applies: at 10 µM.
In assay [4] the target is Insulin-like growth factor 1 receptor (Homo sapiens) (UniProt P08069). The following applies: at 1 µM.
Insulin-like growth factor 1 receptor (Homo sapiens), sequence (P08069 31-736 limits assumed): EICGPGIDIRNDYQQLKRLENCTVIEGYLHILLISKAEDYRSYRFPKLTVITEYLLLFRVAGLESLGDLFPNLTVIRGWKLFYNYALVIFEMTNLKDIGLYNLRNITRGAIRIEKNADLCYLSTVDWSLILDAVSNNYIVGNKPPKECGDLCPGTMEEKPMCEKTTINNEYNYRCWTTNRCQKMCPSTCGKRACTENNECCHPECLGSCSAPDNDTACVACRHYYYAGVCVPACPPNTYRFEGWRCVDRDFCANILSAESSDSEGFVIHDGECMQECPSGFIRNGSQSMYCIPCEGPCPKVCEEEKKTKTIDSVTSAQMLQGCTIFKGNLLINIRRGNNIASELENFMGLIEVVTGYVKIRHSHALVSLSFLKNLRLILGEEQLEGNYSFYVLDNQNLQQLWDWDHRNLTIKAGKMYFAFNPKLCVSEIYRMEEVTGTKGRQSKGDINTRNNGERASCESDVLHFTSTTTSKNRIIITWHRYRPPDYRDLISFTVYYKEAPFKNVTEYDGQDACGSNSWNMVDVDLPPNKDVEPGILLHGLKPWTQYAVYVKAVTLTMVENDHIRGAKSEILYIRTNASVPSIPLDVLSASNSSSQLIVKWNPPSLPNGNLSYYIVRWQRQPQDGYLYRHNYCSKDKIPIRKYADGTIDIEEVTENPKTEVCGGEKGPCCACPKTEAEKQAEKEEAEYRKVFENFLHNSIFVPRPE
Insulin-like growth factor 1 receptor (Homo sapiens), sequence (P08069 741-1367 limits assumed): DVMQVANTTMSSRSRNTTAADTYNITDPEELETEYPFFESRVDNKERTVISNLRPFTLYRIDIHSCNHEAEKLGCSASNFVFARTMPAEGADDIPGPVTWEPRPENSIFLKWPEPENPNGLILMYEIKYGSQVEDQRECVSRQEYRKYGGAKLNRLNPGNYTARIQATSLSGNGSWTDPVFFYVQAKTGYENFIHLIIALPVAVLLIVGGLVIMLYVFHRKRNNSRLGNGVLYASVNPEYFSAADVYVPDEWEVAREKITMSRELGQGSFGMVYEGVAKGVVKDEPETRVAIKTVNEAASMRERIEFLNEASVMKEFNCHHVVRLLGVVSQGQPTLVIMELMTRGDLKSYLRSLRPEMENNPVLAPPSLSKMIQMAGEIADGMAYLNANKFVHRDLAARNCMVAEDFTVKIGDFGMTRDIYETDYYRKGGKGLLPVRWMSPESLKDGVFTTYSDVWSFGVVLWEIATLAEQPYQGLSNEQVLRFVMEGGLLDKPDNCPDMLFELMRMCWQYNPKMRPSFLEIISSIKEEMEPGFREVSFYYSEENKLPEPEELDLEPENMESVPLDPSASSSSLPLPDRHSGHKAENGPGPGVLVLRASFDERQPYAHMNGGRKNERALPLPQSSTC
The target is the same in assay [5]. The settings on record: at 10 µM.
The target in assay [6] is T3, Inhibitor of nuclear factor kappa-B kinase subunit alpha (Homo sapiens) (UniProt O15111).
T3 sequence (whole entry): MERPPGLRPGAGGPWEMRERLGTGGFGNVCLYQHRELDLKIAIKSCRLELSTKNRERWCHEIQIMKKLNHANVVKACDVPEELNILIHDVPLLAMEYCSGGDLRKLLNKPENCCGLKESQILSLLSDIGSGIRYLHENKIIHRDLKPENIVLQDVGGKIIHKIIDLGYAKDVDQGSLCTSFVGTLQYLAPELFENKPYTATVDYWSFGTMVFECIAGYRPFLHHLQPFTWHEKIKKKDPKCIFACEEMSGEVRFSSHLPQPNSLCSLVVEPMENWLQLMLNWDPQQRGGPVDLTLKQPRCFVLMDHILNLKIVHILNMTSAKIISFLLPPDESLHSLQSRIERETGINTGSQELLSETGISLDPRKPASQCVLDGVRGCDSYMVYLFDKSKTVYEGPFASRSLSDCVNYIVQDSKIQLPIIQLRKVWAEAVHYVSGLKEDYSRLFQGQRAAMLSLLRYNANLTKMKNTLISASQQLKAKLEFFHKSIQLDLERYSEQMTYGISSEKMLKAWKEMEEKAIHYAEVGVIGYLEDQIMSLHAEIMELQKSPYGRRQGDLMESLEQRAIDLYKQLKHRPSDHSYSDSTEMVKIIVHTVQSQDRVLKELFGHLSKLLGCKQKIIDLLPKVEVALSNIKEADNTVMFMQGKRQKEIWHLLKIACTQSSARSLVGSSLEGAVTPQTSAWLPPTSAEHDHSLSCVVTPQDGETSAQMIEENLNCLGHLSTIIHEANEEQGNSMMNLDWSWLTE
The settings on record: at 1 µM.

Assay [7] addresses T3, Inhibitor of nuclear factor kappa-B kinase subunit alpha (Homo sapiens). The following applies: at 10 µM.
The target of assay [8] is T4, Inhibitor of nuclear factor kappa-B kinase subunit beta (Homo sapiens) (UniProt O14920).
T4 sequence (whole entry): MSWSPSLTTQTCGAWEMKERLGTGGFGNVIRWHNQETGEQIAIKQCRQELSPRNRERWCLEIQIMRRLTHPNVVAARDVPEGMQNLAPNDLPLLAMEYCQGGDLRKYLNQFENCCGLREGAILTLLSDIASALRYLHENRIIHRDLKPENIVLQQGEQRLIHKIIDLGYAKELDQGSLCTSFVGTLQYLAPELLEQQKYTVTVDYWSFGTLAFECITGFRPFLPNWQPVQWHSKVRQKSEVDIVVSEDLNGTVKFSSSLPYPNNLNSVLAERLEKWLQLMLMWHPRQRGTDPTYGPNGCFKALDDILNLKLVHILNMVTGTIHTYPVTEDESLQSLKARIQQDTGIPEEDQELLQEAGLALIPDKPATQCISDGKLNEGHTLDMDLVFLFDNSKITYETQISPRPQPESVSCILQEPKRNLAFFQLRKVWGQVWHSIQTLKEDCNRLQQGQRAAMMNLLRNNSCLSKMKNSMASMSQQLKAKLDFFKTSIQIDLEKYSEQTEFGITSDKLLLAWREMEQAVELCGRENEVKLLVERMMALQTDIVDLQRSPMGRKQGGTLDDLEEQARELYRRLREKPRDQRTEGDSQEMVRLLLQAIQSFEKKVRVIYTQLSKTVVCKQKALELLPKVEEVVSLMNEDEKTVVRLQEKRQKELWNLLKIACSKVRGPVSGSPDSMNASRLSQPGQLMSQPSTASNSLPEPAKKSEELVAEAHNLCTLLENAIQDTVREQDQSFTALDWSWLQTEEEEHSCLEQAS
The settings on record: at 1 µM.

Assay [9] has as its target T4, Inhibitor of nuclear factor kappa-B kinase subunit beta (Homo sapiens). The following applies: at 10 µM.
Assay [10] has as its target Insulin receptor (Homo sapiens) (UniProt P06213). The following applies: at 1 µM.

Insulin receptor (Homo sapiens), sequence (P06213 28-758 limits assumed): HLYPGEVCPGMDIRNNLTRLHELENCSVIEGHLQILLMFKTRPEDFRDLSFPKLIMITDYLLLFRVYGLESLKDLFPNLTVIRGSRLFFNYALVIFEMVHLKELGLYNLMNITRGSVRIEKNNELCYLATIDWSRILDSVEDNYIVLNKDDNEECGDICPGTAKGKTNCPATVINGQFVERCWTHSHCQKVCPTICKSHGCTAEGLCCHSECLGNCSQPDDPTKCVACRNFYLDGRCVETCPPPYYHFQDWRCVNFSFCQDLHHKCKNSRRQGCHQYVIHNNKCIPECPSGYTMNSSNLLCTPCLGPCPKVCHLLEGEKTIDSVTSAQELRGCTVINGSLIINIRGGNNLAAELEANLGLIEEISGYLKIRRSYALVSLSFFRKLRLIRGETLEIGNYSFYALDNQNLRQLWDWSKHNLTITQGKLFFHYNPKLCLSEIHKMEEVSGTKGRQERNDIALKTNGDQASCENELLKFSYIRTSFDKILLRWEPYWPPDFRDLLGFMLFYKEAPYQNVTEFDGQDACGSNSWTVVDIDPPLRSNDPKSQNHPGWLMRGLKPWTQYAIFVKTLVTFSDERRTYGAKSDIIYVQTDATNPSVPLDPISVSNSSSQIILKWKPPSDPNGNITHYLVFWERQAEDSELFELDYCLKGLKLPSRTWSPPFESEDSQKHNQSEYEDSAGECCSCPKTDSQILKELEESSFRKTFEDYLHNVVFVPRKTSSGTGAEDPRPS
Insulin receptor (Homo sapiens), sequence (P06213 763-1382 limits assumed): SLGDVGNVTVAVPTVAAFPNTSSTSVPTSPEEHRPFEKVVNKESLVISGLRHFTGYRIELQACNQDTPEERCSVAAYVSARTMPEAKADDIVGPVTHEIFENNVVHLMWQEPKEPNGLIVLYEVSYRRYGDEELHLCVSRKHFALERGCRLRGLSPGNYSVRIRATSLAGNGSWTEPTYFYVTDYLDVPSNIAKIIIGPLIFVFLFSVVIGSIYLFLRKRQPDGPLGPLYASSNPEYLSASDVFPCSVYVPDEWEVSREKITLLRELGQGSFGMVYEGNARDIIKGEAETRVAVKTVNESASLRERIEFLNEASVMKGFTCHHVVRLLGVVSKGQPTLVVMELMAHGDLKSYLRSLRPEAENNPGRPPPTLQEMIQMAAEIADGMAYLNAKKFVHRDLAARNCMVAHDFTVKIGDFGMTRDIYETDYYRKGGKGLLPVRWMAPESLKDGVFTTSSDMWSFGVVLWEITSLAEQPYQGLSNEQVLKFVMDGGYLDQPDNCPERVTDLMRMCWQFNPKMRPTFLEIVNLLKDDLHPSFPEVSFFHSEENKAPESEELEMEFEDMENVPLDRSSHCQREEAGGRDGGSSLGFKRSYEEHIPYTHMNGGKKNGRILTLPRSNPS

With `Nc1n[nH]c2nnc(-c3c(-c4ccccc4)nn4ccccc34)cc12`, the residual activity in assay [1] came to 67%; in [2], 88%; in assay [3], 83%; in [4], 82%; in [5], 76%; in [6], 115%. Besides, the residual activity in assay [7] was 107%; in assay [8], 102%; in assay [9] it was 102%; in assay [10] it was 70%.

The term residual activity denotes the signal under treatment as a percentage of the control signal.
